Our source for the Potency values is PubChem BioAssay (NCATS).

Active and inactive are the calls of the source. How the calls were made is not given here. A value given as a limit tells only on which side of the number the result lay.
Potency means the concentration at half of the fitted maximal effect.

For this assay, the system named is HIV-1 nucleocapsid protein NCp7 (binding to TG oligonucleotide). The assay can be described thus: HIV Nucleocapsid (AID 346).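 Further: potency is for inhibitors that block NC binding and lower polarization.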 The following applies: HIV-1 NC / fluorescein-TGTGTGTG probe, fluorescence polarization. A digest of the protocol: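 HIV-1 NC (100 nM) binding to fluorescein-labelled ssDNA TG4xF (10 nM) in Hepes pH 7.5, 250mM NaCl, 1uM ZnCl2, TCEP and 2-mercaptoethanol; compounds pin-transferred, 1 hr room temperature, fluorescence polarization read on CCD imager.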
A general note: Polarisation of emitted light reports the rotation of a fluorescent probe.
Take `COc1ccccc1CN1CC[C@@]2(CCCN(C(=O)c3cccn3C)C2)C1`: the Potency is > 20 µM (inactive).

Regarding `COc1ncc2nc(-c3cn(C)c4ccccc34)c(=O)n(-c3ccccc3)c2n1`, the Potency is > 20 µM (inactive).

For the compound `COc1ccccc1-c1cc(NCc2cccnc2)ncn1`, the Potency is > 20 µM (inactive).

Turning to `CCNc1ncc2nc(-c3ccccc3)c(=O)n(-c3ccc(OC)cc3)c2n1`, the Potency was > 20 µM (inactive).

For `COc1ccc(C(=O)N2CCC3(CC2)CN(c2ccncc2)C3)cc1`, the Potency is > 20 µM (inactive).

For `Cc1ccccc1-c1cc(-n2ccnc2)ncn1`, the Potency is > 20 µM (inactive).

`Cc1noc(C)c1-c1nc(N2CCN(C)CC2)c2ccccc2n1`: the Potency is > 20 µM (inactive).

`O=C(c1cnccn1)N1CCC2(CCCN(c3ncccn3)C2)CC1`: the Potency is > 20 µM (inactive).

On to `COc1ccccc1CNc1cc(-c2ccccc2CN(C)C)ncn1`, for which the Potency was > 20 µM (inactive).

For the compound `CC(C)CN1CCCC2(CCN(S(=O)(=O)c3ccccc3)CC2)C1`, the Potency is > 20 µM (inactive).

As to `Cc1noc(C)c1C(=O)N1CCC[C@@]2(CCN(C(c3ccccc3)c3ccccc3)C2)C1`, the Potency was > 4 µM (inactive).

For the compound `COc1ccc(Oc2ncc3nc(-c4cccs4)c(=O)n(-c4ccccc4)c3n2)cc1`, the Potency was > 20 µM (inactive).

Turning to `N#Cc1cccc(NC(=O)N2CC[C@@]3(CCCN(C(=O)c4cc(C(F)(F)F)cc(C(F)(F)F)c4)C3)C2)c1`, the Potency is > 20 µM (inactive).

As to `CN(C)c1ccc(-c2nc(NC3CCNCC3)c3ccccc3n2)cc1`, the Potency is > 20 µM (inactive).

As to `COc1ccccc1-c1ccc2ncnc(NCc3ccccc3)c2c1`, the Potency was > 20 µM (inactive).

On to `O=c1cnc2cnc(N3CCOCC3)nc2n1C1CC1`, for which the Potency was > 20 µM (inactive).

With `COCCn1c(=O)c(-c2ccc(F)cc2)nc2cnc(OCc3ccccc3)nc21`, the Potency was > 20 µM (inactive).

As for `O=c1c(-c2ccc(Cl)cc2)nc2cnc(N3CCNCC3)nc2n1-c1ccccc1`, the Potency is > 20 µM (inactive).

On to `COc1cccc(-c2nc(NCc3ccccc3)c3ccccc3n2)c1`, for which the Potency was > 20 µM (inactive).

For `COCC(=O)N1CCC2(CC1)CCN(c1ccccc1)CC2`, the Potency was > 20 µM (inactive).

In the case of `COCCNc1ncnc2ccc(-c3ccc(C(=O)N(C)C)cc3)cc12`, the Potency is > 20 µM (inactive).

For `COc1cccc(Nc2ncc3nc(-c4ccccc4)c(=O)n(C4CC4)c3n2)c1`, the Potency is > 20 µM (inactive).

In the case of `Cc1noc(C)c1-c1ccc2ncnc(N3CCC(C(=O)O)CC3)c2c1`, the Potency was > 20 µM (inactive).

Regarding `c1ccc(C(c2ccccc2)N2CCCC3(CCNCC3)C2)cc1`, the Potency was > 20 µM (inactive).

`CC(=O)N1CCC2(CCCN(c3ccncc3)C2)CC1`: the Potency was > 20 µM (inactive).

With `O=C(Nc1cccc(F)c1)N1CCCC2(CCN(C(=O)c3cnccn3)CC2)C1`, the Potency is > 20 µM (inactive).

`COc1ccccc1CNc1ncncc1-c1ccccc1OC`: the Potency is > 20 µM (inactive).

As to `CN(Cc1ccco1)c1ncnc2ccc(-c3ccccc3C#N)cc12`, the Potency was > 20 µM (inactive).

Take `COc1ccc2[nH]cc(CCNc3ccnc(-c4ccc(N(C)C)cc4)n3)c2c1`: the Potency was > 20 µM (inactive).

For the compound `Cc1noc(C)c1-c1ccc2ncnc(NCc3cccs3)c2c1`, the Potency was > 20 µM (inactive).

`COCCn1c(=O)c(-c2cccs2)nc2cnc(Oc3ccc(OC)cc3)nc21`: the Potency is > 20 µM (inactive).

Consider `O=C(c1ccco1)N1CCC[C@@]2(CCN(Cc3nccs3)C2)C1`, for which the Potency is > 20 µM (inactive).

On to `Cc1noc(C)c1-c1cc(NC2CC2)ncn1`, for which the Potency is > 20 µM (inactive).

Take `c1ccc(Nc2ncncc2-c2ccoc2)cc1`: the Potency was > 20 µM (inactive).

On to `Cc1nc2cnc(N3CCNCC3)nc2n(CCC#N)c1=O`, for which the Potency was > 20 µM (inactive).

With `CN(C)Cc1ccccc1-c1nc(NCc2cccs2)c2ccccc2n1`, the Potency was > 20 µM (inactive).

On to `CS(=O)(=O)N1CCC2(CCCN(Cc3ccccc3)C2)CC1`, for which the Potency was > 20 µM (inactive).

Regarding `Cc1ccccc1-c1cncnc1NC1CCNCC1`, the Potency was > 20 µM (inactive).

For the compound `COc1ccc(CNc2ncncc2-c2ccccc2C(F)(F)F)c(OC)c1`, the Potency was > 20 µM (inactive).

For the compound `Cn1cccc1C(=O)N1CCC2(CCCN(Cc3ccncc3)C2)CC1`, the Potency is > 20 µM (inactive).
